Assay results reported in the supplement of paper PMC8253809.
“And” between values parts separate entries of the source, which are not always exact repeats. Identical values can stand only once.

Assays:
Assay in all cases: growth inhibition (% activity, log2 RLU normalised to DMSO / staurosporine); higher = more growth inhibition
Details in all cases: 33 µM
[1] = system: DIPGX29 (H3.3 K27M diffuse intrinsic pontine glioma line)
Method in brief: (§1)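 pHGG cell lines and H9-derived neural stem cells were grown on Geltrex-coated 384-well plates. Approved drugs were added by pin tool at a single final concentration of about 33 μM, in triplicate, for 7 days at 37 °C, 5% CO2. CellTiter-Glo luminescence was log2-transformed and normalised per plate to % activity between solvent and positive control wells. The growth-inhibition value is the median over replicates.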

[2] = system: DIPGX37 (H3.3 K27M diffuse intrinsic pontine glioma line)
Method in brief: as §1

[3] = system: DIPGX7 (H3.3 K27M diffuse intrinsic pontine glioma line)
Method in brief: as §1

[4] = system: DIPGX9 (diffuse intrinsic pontine glioma line)
Method in brief: as §1

[5] = system: HGGX39 (paediatric high-grade glioma line)
Method in brief: as §1

[6] = system: HGGX6 (H3.3 G34R paediatric high-grade glioma line)
Method in brief: as §1

[7] = system: HNSC
Method in brief: as §1

[8] = system: SUDIPGIV (diffuse intrinsic pontine glioma line)
Method in brief: as §1

[9] = system: SUDIPGVI (diffuse intrinsic pontine glioma line)
Method in brief: as §1

[10] = system: SUDIPGXIII (diffuse intrinsic pontine glioma line)
Method in brief: as §1

Row | Compound | growth inhibition [1] | growth inhibition [2] | growth inhibition [3] | growth inhibition [4] | growth inhibition [5] | growth inhibition [6] | growth inhibition [7] | growth inhibition [8] | growth inhibition [9] | growth inhibition [10]
1 | CCCCCN(C)CCC(O)(P(=O)(O)O)P(=O)(O)O | -3.97% | 2.62% | -1.48% | -0.821% | 0.759% | -3.74% | 5.06% | -4.22% | -0.622% | 0.0777%
2 | OCCOCCN1CCN(C(c2ccccc2)c2ccc(Cl)cc2)CC1 (stereo not given) | 3.87% | 0.602% | 4.59% | 0.403% | 2.86% | 3.73% | 4.05% | 1.02% | -1.15% | 1.1%
3 | CN1CCN(C2=Nc3ccccc3Oc3ccc(Cl)cc32)CC1 | -0.96% | 1.38% | -0.128% | 1.22% | 6.27% | -0.859% | 1.57% | 4.37% | -2.03% | 0.859%
4 | NCCCCCC(=O)O | 0.867% | 2.56% | 2.76% | 1.09% | 2.5% | 4.7% | 0.436% | 1.23% | 0.903% | -1.64%
5 | COc1ccccc1OCC(O)CN1CCN(CC(=O)Nc2c(C)cccc2C)CC1 (stereo not given) | -3.85% and 2.95% | -0.299% and 2.63% | -1.1% and 4.84% | -2.23% and 2.88% | -2.5% and 3.07% | -1.8% and 1.36% | -2.11% and 14% | -2.68% and 2.7% | -1.9% and -0.296% | -2.34% and -1.26%
6 | CC(C)C(=O)Oc1ccc(CO)cc1[C@H](CCN(C(C)C)C(C)C)c1ccccc1 | 0.102% | -1.82% | 0.436% | 0.893% | 1.59% | -1.41% | 0.95% | -0.518% | 1.55% | 0.403%
7 | Cc1cccc(C)c1NC(=O)C1CCCCN1C (stereo not given) | 0.788% | 0.607% | -0.12% | 0.0719% | 1.51% | 1.22% | -1.45% | -0.501% | 1.09% | 1.48%
8 | CC(NC(=O)Cc1cc(F)cc(F)c1)C(=O)NC(C(=O)OC(C)(C)C)c1ccccc1 (stereo not given) | 0.109% | -1.56% | 0.0172% | 0.631% | 1.42% | 1.3% | 1.25% | -6.22% | -0.444% | 0.458%
9 | CN(C/C=C/C#CC(C)(C)C)Cc1cccc2ccccc12 | -0.633% and -1.72% | -0.939% and -0.818% | -1.38% and -1.19% | 0.275% and -0.829% | 1.78% and -1.01% | 0.104% and -1.17% | -0.321% and -4.36% | -0.307% and 0.598% | 1.93% and -1.67% | -1.07% and -1.51%
10 | CCC[C@@H]1C[C@@H](C(=O)N[C@@H]([C@H]2O[C@H](SC)[C@H](O)[C@@H](O)[C@H]2O)[C@@H](C)O)N(C)C1 | -2.47% | 0.84% | -0.347% | 0.338% | -0.628% | -0.292% | 0.119% | 0.1% | -1.6% | 0.849%
11 | C[C@@H]1CN(c2c(F)c(F)c3c(=O)c(C(=O)O)cn(C4CC4)c3c2F)C[C@H](C)N1 | -1.92% | -8.88% | -0.67% | -1.75% | 1.32% | -0.41% | 1.66% | -2.13% | -5.84% | -3.56%
12 | CC(=O)Oc1cc2c(s1)CCN(C(C(=O)C1CC1)c1ccccc1F)C2 (stereo not given) | 0.962% | -2.57% | 1.32% | -0.813% | 0.291% | -2.02% | 0.528% | -0.967% | -3.04% | -1.75%
13 | O=C(O)Cc1cc(I)c(Oc2ccc(O)c(I)c2)c(I)c1 | 1.55% | 4.31% | 0.436% | 0.952% | 2.17% | 1.33% | -1.43% | 3.33% | 2.21% | -14.4%
14 | O=C1CC[C@@H](C(=O)N2CSC[C@H]2C(=O)O)N1 | 2.29% | 1.19% | 1.62% | 1.89% | 3.63% | 2.97% | 2.12% | 1.86% | 2.32% | -0.296%
15 | CCn1cc(C(=O)O)c(=O)c2cc(F)c(N3CCNCC3)nc21 | -0.406% | 0.315% | -0.279% | -2.11% | 0.108% | -1.99% | 2.46% | 0.478% | 0.763% | 0.429%
16 | Cc1c(-c2ccccc2)oc2c(C(=O)OCCN3CCCCC3)cccc2c1=O | -0.48% | -1.55% | 0.152% | -0.867% | 0.0272% | 0.269% | -2.8% | -0.209% | -3.08% | -2.91%
17 | COC(=O)C1=CO[C@@H](O)[C@@H]2C(CO)=CC[C@H]12 | -0.243% | 2.53% | -0.199% | 2.66% | -0.158% | 2.23% | -1.1% | -0.3% | -0.83% | 1.32%
18 | CCC[C@H](NC(=O)[C@@H]1[C@H]2CCC[C@H]2CN1C(=O)[C@@H](NC(=O)[C@@H](NC(=O)c1cnccn1)C1CCCCC1)C(C)(C)C)C(=O)C(=O)NC1CC1 | 0.654% | 1.66% | 1.2% | 1.41% | 1.74% | 2.24% | 3.02% | 0.139% | 1.78% | -0.0315%
19 | O=C[C@H](O)[C@@H](O)[C@H](O)CO | 1.32% | 0.386% | 0.91% | 1.55% | 1.07% | 1.49% | 0.405% | -0.641% | -1.35% | -0.863%
20 | CC(C)[N+]1(C)[C@@H]2CC[C@H]1C[C@@H](OC(=O)C(CO)c1ccccc1)C2 (stereo not given in full) | -0.758% | 3.5% | 0.48% | 0.945% | 1.73% | 2.16% | -1.56% | -0.725% | 2.4% | 0.743%
21 | Cc1c(N(C)C)c(=O)n(-c2ccccc2)n1C | -0.911% | -0.00267% | 0.576% | -1.42% | 2.61% | -1.31% | -0.0115% | -1.34% | -0.66% | 0.298%
